Test results as given in PubChem BioAssay (Tox21).
Unmarked numbers belong to inactive results. Active and inactive are the calls of the source. The call rests on the fitted dose curve.

Target: Gonadotropin-releasing hormone receptor (Homo sapiens) (UniProt P30968)
Test: Human gonadotropin-releasing hormone receptor (GnRHR) small molecule agonists, calcium flux assay in GnRHR-HEK293 cells (AID 1920063); further: nearly all actives have a fitted effect of over 35% in size
Details: calcium flux fluorescence, agonist mode; series mostly up to 57.6 µM; activity change: at the top concentration
From the text: National Center for Advancing Translational Sciences [NCATS]
Division of Preclinical Innovation [DPI]
U.S. Environmental Protection Agency [EPA]
National Institutes of Environmental Health Sciences [NIEHS]
National Toxicology Program [NTP]
U.S. Food and Drug Administration [FDA]
Gonadotropin-releasing hormone receptor (GnRHR) is a G-protein-coupled receptor (GPCR) and acts (through phospholipase C) to increase intracellular inositol trisphosphate and then release intracellular calcium stores. Cell-based GnRHR-Hek293 calcium influx assay is using HEK293 cells that have been genetically engineered to express the human GnRHR, which activity can be measured by calcium signaling. A compound/drug can activate (agonist) GnRHR that can be monitored by levels of intracellular calcium.
GnRHR-HEK293 cells developed by Codex Corp contain human GnRHR reporter gene, which was stably integrated into HEK 293 cells. The compound activation can be detected by fluorescence intensity via calcium flux assay. This cell line has been used to screen the Tox21 10K compound library to identify GnRHR agonists.
GnRHR-Hek293 cells were dispensed at 1500cells/4uL/well in 1536-well black wall/clear bottom plates using a multidrop dispenser. After the assay plates were incubated at a 37 C/5% CO2 incubator for 18 hours, 4 uL of Calcium Dye Solution was added to each well. The plates were incubated at 37 C for 1 hour. For agonist mode, 23 nL of compounds dissolved in DMSO, positive controls or DMSO only was transferred to the assay plate by a pin tool station. The fluorescence intensity in the plates was measured using FDSS 7000EX kinetic plate reader with a filter set of Ex/Em=480/540 for 3 min at 1 sec intervals. Each test compound was measured at 15 concentrations and in triplicates.
On the % scale 0 is the no-effect control and ±100 the full control effect; potency means the concentration at half of the fitted maximal effect.

Gonadotropin-releasing hormone receptor (Homo sapiens), sequence (P30968 whole entry, looked up): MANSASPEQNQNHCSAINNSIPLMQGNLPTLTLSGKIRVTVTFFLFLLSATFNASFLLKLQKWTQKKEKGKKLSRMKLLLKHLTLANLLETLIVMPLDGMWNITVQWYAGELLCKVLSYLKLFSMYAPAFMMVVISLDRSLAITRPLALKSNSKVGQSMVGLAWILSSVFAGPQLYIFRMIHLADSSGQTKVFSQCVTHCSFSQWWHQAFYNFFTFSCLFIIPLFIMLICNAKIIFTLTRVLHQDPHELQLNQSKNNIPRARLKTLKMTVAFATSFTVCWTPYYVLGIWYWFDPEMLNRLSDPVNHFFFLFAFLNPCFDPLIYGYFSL

SMILES | activity change | Potency
CCOC(=O)C(C)Oc1ccc(Oc2nc3ccc(Cl)cc3o2)cc1 (stereo not given) | -0.16% | –
O=C(Cl)c1ccc([N+](=O)[O-])cc1 | 1.46% | –
CC(=O)OCC1=C(C(=O)O)N2C(=O)[C@@H](NC(=O)CSc3ccncc3)[C@H]2SC1 | -0.205% [at 26.4 µM, stronger effect = higher value] | –
Nc1ccn(C2CO[C@H](CO)O2)c(=O)n1 (stereo not given in full) | – | 4.25 µM (active)
CC/C=C1/OC(=O)c2ccccc21 | -2.28% | –
C=CCOCC(O)CS(=O)(=O)O (stereo not given) | 1.31% | –
CCOC(=O)C1=C(C)NC(C)=C(C(=O)OCC)C1c1ccccc1/C=C/C(=O)OC(C)(C)C | -0.0851% [at 26.4 µM, stronger effect = higher value] | –
Nc1nc(N)c2nc(CNc3ccc(C(=O)N[C@@H](CCC(=O)O)C(=O)O)cc3)cnc2n1 | -0.296% | –
CCNCCO | -1.26% | –
FB(F)F | -0.0261% | –
CC(C)(C)c1ccc(C(=O)O)cc1 | -0.0513% | –
CC(C)(C(=O)O)c1ccc(C(O)CCCN2CCC(C(O)(c3ccccc3)c3ccccc3)CC2)cc1 (stereo not given) | -1.04% [at 26.4 µM, stronger effect = higher value] | –
CCCN(CCc1cccs1)[C@H]1CCc2c(O)cccc2C1 | 4.1% [at 26.4 µM, stronger effect = higher value] | –
c1cc(N(CC2CO2)CC2CO2)ccc1OCC1CO1 (stereo not given) | – | inactive
NS(=O)(=O)c1cc2c(cc1Cl)NC(CSCc1ccccc1)=NS2(=O)=O | -0.001% [at 26.4 µM, stronger effect = higher value] | –
COCc1nnc(-c2ccc[n+]([O-])c2)n1-c1c(Cl)c(Cl)cc2[nH]c(=O)c(=O)[nH]c12 | -0.427% | –
C=C(C)C(=O)OCCOC(=O)CC(C)=O | -0.601% | –
C=C(C)C(=O)OCCOP(=O)(O)OCCOC(=O)C(=C)C | -0.873% | –
O=C1c2ccccc2-c2ccccc21 | 0.212% | –
CN1CCCN=C1/C=C/c1cccs1 | -0.0901% [at 26.4 µM, stronger effect = higher value] | –

SMILES | activity change | Potency
COc1ccc2c(c1)c(CC(=O)OC/C=C(\C)CC/C=C(\C)CCC=C(C)C)c(C)n2C(=O)c1ccc(Cl)cc1 | -0.745% [at 26.4 µM, stronger effect = higher value] | –
CC(C)c1ccccc1N | -1.36% | –
CCOB(OCC)OCC | 0.174% | –
O=C(O)CN(CCN(CC(=O)O)CC(=O)O)CC(=O)O | 0.111% [at 2.04 µM, stronger effect = higher value] | –
O=C(O)COc1ccc2ccccc2c1 | 0.0227% | –
C[C@@H]1C[C@H]2[C@@H]3CCC4=CC(=O)C=C[C@]4(C)[C@@]3(F)[C@@H](O)C[C@]2(C)[C@@]1(O)C(=O)COC(=O)c1ccncc1 | 0.633% [at 26.4 µM, stronger effect = higher value] | –
O=S(=O)(O)c1cc(S(=O)(=O)O)c2c(N=Nc3ccccc3)c(O)ccc2c1 | – | inactive
S=C([S-])NCCNC(=S)[S-].[Mn+2] | 2.84% | –
CC(C)C1CCC(C(=O)N[C@H](Cc2ccccc2)C(=O)O)CC1 (stereo not given in full) | -1.17% [at 26.4 µM, stronger effect = higher value] | –
Nc1ccn([C@@H]2O[C@H](CO)[C@@H](O)[C@@H]2O)c(=O)n1 | 9.47% | –
C=C(C)C(=O)OCCOCCOCCOCCOC(=O)C(=C)C | 0.735% | –
Cc1c(C)c2c(c(C)c1OC(=O)c1cccnc1)CC[C@@](C)(CCC[C@H](C)CCC[C@H](C)CCCC(C)C)O2 | 1.41% [at 26.4 µM, stronger effect = higher value] | –
OC[C@H]1O[C@@H](n2cnc3c(=S)nc[nH]c32)[C@H](O)[C@@H]1O | 0.453% [at 26.4 µM, stronger effect = higher value] | –
c1ccc(-c2nc3ccccc3[nH]2)cc1 | -0.22% | –
C[Si](C)(C)C | -2.27% | –
C=C[Si]1(C)O[Si](C)(C=C)O[Si](C)(C=C)O[Si](C)(C=C)O1 (stereo not given) | -0.232% | –
Cc1cccc(C(=O)O)c1O | -0.547% [at 26.4 µM, stronger effect = higher value] | –
C1CN(SSN2CCOCC2)CCO1 | – | inactive
NC(=O)Nc1nc2ccccc2[nH]1 | 0.502% | –
CC1(C)O[C@@H]2C[C@H]3[C@@H]4CCC5=CC(=O)C=C[C@]5(C)[C@H]4[C@@H](O)C[C@]3(C)[C@]2(C(=O)CO)O1 | 0.529% [at 26.4 µM, stronger effect = higher value] | –
